# Reference: the supplement of paper PMC12636033
# ± gives the standard deviation of the averaged measurements. In all, about 33,000 sequences were measured (“E-score (rank enrichment, -0.5 to 0.5)”: median about -0.0075, highest 2% from about 0.23 on). This excerpt belongs to a sample that is enriched for the highest values.
# System: WT Max(13-93) synthetic (M65Nle)
# Test: PBM 8-mer E-score (E-score (rank enrichment, -0.5 to 0.5)); higher = stronger preferential binding
# Experimental: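 Protein binding microarray (universal PBM chip covering all 10-mers in fixed probe flanks) with chemically synthesized human Max(13-93) bHLH-LZ analogs (not full-length Max) bearing noncanonical residues (hArg, Tha, Aib, Nle at 65) and aromatic Cys staples. Read-out per 8-mer (and its reverse complement): E-score (rank-based enrichment, -0.5 to 0.5) and Z-score of median probe intensity.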
row,Sequence,PBM 8-mer E-score
1,CATATACA,0.271 ± 0.067
2,AGCATTAA,0.173 ± 0.078
3,AGAACTGC,-0.0987 ± 0.0029
4,GAAATCAA,0.138 ± 0.029
5,CATGCTCG,0.188 ± 0.038
6,CATTCCGG,-0.206 ± 0.049
7,GGGAGATA,0.0313 ± 0.14
8,CGCACCCA,0.0267 ± 0.1
9,CCCTAAGC,-0.152 ± 0.068
10,ACGTGAGG,0.1604 ± 0.0013
11,CAAAAGGC,-0.00832 ± 0.029
12,GGACGTGA,-0.0819 ± 0.01
13,ATCTGATC,-0.138 ± 0.17
14,ACAATACC,0.249 ± 0.069
15,TGTATACA,0.307 ± 0.074
16,ACAAATGA,0.104 ± 0.068
17,AGTGGTGC,-0.0756 ± 0.066
18,CAGGAATC,-0.216 ± 0.02
19,CAAAAATA,0.185 ± 0.02
20,AGACTTAC,0.0412 ± 0.036
21,ACGAACCG,-0.0438 ± 0.041
22,ACATGTTA,0.267 ± 0.008
23,AAAGACAA,0.2 ± 0.078
24,GCATCAAA,0.0826 ± 0.0033

row,Sequence,PBM 8-mer E-score
1,AAATGCGT,0.0113 ± 0.099
2,GGCCTTTA,0.0556 ± 0.0086
3,AGTCAGTA,0.0494 ± 0.052
4,GAAACAAC,0.034 ± 0.041
5,GTATTAAA,0.188 ± 0.077
6,ACTGTGCA,-0.0882 ± 0.057
7,TAATTATA,0.264 ± 0.11
8,AGTACACA,0.163 ± 0.09
9,AGGGAATC,-0.0163 ± 0.031
10,CGTGGCAC,0.251 ± 0.063
11,ATTAACAA,0.289 ± 0.057
12,GGCTGCCC,-0.212 ± 0.043
13,CACGTGGG,0.4865 ± 0.00015
14,CTTTCCGC,-0.00053 ± 0.0035
15,AAGTGCAT,0.115 ± 0.097
16,GAAAGCCA,-0.0183 ± 0.048
17,ACGGGGAG,0.0661 ± 0.065
18,CGTGTCAA,0.0498 ± 0.015
19,GTCGGAGA,-0.0989 ± 0.0099
20,ATCAACAA,0.15 ± 0.12
21,ATGCACAA,0.14 ± 0.051
22,CGTCGAAG,-0.152 ± 0.018
23,CCATGTAC,0.0683 ± 0.0021
24,CGTGAGCA,-0.0547 ± 0.079

row,Sequence,PBM 8-mer E-score
1,CTGGTCCA,-0.128 ± 0.094
2,ATAACCCG,-0.0972 ± 0.023
3,GACGTGCA,0.132 ± 0.021
4,CTTACCGC,-0.13 ± 0.11
5,AGAATGCC,-0.0707 ± 0.0056
6,ATGACACA,0.236 ± 0.042
7,CTAAAGCA,0.0761 ± 0.037
8,CAGGGTAC,-0.008 ± 0.013
9,AACAGACA,0.184 ± 0.011
10,AACCCGCT,0.00053 ± 0.075
11,GACAATTA,-0.0274 ± 0.019
12,CCATGTGA,0.308 ± 0.0086
13,CGTCCCGA,-0.209 ± 0.12
14,ATCATAAA,0.142 ± 0.15
15,AAGTGTGG,0.0251 ± 0.043
16,AATGCGAA,0.03 ± 0.03
17,GATGAATA,0.272 ± 0.022
18,ATGCTTAA,0.189 ± 0.046
19,AACCATGC,0.162 ± 0.018
20,ACGTGCTC,0.298 ± 0.013
21,ACCCGAAC,-0.0582 ± 0.096
22,ACTATTAA,0.133 ± 0.0048
23,AGTCGGTC,-0.181 ± 0.0094
24,ATATTACC,0.267 ± 0.029

row,Sequence,PBM 8-mer E-score
1,GATAAACA,0.138 ± 0.13
2,AAGAACGA,0.129 ± 0.018
3,CATGTAGA,0.193 ± 0.018
4,ACATGTAT,0.341 ± 0.019
5,ACCGGAGT,-0.185 ± 0.077
6,ACTCGATC,-0.107 ± 0.06
7,CAATGGTA,0.15 ± 0.041
8,CCTTTTCA,0.245 ± 0.15
9,TAAGATAA,0.018 ± 0.049
10,AAATAACG,0.26 ± 0.0036
11,CATGCAAC,0.287 ± 0.054
12,ACAAACAG,-0.0244 ± 0.058
13,CATTCATA,0.243 ± 0.071
14,ATTAGACG,0.136 ± 0.028
15,AAGACGGA,-0.127 ± 0.033
16,CCAATGGC,-0.126 ± 0.23
17,CCCCTGGC,-0.127 ± 0.042
18,ATGACACC,0.159 ± 0.048
19,GCACATGC,0.251 ± 0.032
20,CCATGTAA,0.0612 ± 0.026
21,CATAACTA,0.167 ± 0.0044
22,GGCAGACC,-0.189 ± 0.022
23,ACGTGGGA,0.302 ± 0.039
